High-throughput results: PubChem BioAssay, several laboratories
AHR activator = activates the human aryl hydrocarbon receptor | activation, % at 5 µM | P35869 | AID 2796 | hit rate 2.5% among 320,000 | AHR-responsive luciferase reporter cells, luminescence; in the data active means activation above about 47%
Target sequence (P35869 whole entry, looked up): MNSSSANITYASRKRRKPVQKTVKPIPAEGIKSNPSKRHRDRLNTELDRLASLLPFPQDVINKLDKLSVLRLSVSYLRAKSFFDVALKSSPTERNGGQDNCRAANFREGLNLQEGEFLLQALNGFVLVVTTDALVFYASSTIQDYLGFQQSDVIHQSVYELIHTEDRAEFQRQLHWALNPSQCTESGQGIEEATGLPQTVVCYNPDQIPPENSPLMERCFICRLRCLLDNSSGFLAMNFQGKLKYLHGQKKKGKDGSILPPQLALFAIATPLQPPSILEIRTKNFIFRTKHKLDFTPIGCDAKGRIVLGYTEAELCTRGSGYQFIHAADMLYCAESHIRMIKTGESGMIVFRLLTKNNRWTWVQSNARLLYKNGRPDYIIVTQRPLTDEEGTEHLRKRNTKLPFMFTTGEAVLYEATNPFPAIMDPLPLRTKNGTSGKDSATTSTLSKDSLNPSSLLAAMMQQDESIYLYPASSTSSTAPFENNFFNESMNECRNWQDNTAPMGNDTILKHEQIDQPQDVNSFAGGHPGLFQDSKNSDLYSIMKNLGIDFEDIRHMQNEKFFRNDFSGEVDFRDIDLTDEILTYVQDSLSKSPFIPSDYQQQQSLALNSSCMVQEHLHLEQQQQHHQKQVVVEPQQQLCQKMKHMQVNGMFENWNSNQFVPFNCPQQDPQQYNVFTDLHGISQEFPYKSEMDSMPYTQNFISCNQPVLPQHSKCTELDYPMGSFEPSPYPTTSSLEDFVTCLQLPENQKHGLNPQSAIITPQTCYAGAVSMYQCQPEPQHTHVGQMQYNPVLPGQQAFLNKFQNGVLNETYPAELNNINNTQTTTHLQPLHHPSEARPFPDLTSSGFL
FXN GAA850 act = activators of GAA850 frataxin (FXN) promoter | HEK293 lucGAA850 FXN promoter luciferase reporter, 24 h; percent of 10 µM SAHA response | activation, % at 6 µM | hit rate 0.56% among 360,000;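 active means activation above the average of all compounds screened plus 3 SD, cutoff fixed separately per campaign, cut at about 7.5% in these data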
HSF-1 act = increases HSF-1 driven luciferase reporter signal; NIH3T3-HGL HSF-1 luciferase reporter, MG132, 8 h; 100% = twice DMSO control signal; activation, % at 9 µM; hit rate 1.7% among 300,000; AID 504408;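 active means mean replicate activation of at least 50% with a set share of replicates each reaching 50%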
NR0B1 inh = NR0B1 (DAX1) inhibition | P51843 | HEK293 Gal4-DAX1 luciferase reporter, luminescence | inhibition, % at 6.75 µM | hit rate 0.99% among 340,000;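 active means inhibition above the mean over all tested compounds plus 3 SD, cut at about 4.2% in these data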;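 further: inhibition shows as a rise in luminescence from relieved DAX1 repression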
HSF1 inhib = HSF1 inhibition; NIH3T3-HGL HSE-luciferase, MG132-induced, luminescence 8 h; active compounds read low; activity change, negative = inhibition, % at 7.5 µM (by protocol); hit rate 0.77% among 300,000;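 active means more than half of replicate wells show activity change below -50%, luminescence cut by over half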;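 further: luciferase reports HSF-1 transcriptional activity via heat shock element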
Large screens that a line does not name were inactive. Shown are actives, neighbours in structure and some others; about 5.4% of the full set was active somewhere.

O=C(CN(C(=O)c1csnn1)c1ccccc1Cl)NC1CCCC1	none
CC(C)/C=C/CN1CCN(CCCc2ccccc2)C(CCO)C1 (centres undefined)	none
COc1cccc(-c2nnc(-c3ccco3)o2)c1	AHR activator 51, HSF-1 act 74
Nc1nc(NCc2ccccc2)nc(Nc2ccc(F)cc2)c1[N+](=O)[O-]	AHR activator 103
CCCCCCC(=O)N1CCCC(c2nc(-c3cccc(OC)c3)no2)C1 (centres undefined)	none
COc1ccc2cc(CN(Cc3ccco3)Cc3nnnn3C3CCCCC3)c(=O)[nH]c2c1	none
CCOC(=O)C1(C)CCN1C(=O)c1ccc(OC)c(F)c1 (centres undefined)	none (no result: AHR activator, HSF-1 act, NR0B1 inh, HSF1 inhib)
O=[N+]([O-])/C(=C\Nc1ccc(F)cc1F)S(=O)(=O)c1ccccc1	none
COc1ccc(N=C2SCC(c3ccccc3)=NN2C)cc1	NR0B1 inh 4.3
COc1ccc(C(CNC(=O)c2ccc(-c3nc4ccccc4s3)o2)N2CCCC2)cc1 (centres undefined)	none (no result: HSF-1 act, HSF1 inhib)
Cn1nnc(-c2ccc(OCc3ccccc3F)cc2)n1	HSF-1 act 56
CCC(C)c1ccc(NC(=O)C2CC3CCC2C3)cc1 (centres undefined)	NR0B1 inh 4.7
c1ccc(-c2ncnc3cc4n(c23)CCC4)cc1	none
COc1ccc(C#Cc2c(-c3ccccc3)n(C)c3ccccc23)cc1	none (no result: HSF-1 act, HSF1 inhib)
C=CCN=C1CC(C)(C)CC(=O)/C1=C(/O)CCC(=O)OC	none
S=C(c1cn(Cc2ccc(Br)cc2)c2ccccc12)N1CCOCC1	HSF-1 act 54
CCOc1ccc(N=Nc2ccc(O)c3ncccc23)cc1	HSF-1 act 89 (no result: AHR activator)
Cc1ccc(C(=O)OCC(=O)Nc2cccc(S(=O)(=O)N3CCCCC3)c2)s1	none (no result: AHR activator, HSF-1 act, HSF1 inhib)
CC(=O)/C=C/n1c(=S)oc2ccccc21	HSF-1 act 141 (no result: FXN GAA850 act, NR0B1 inh)
CCOC(=O)N1CCN(Cc2c(NC(=O)c3ccco3)sc(C)c2C)CC1	HSF-1 act 99.3
Cc1ccc(-c2cc(-c3ccc(C)o3)nc(N)c2C#N)cc1	none
COc1ccc(F)c(CN(C)CC2CCCN(CCc3ccc(F)cc3)C2)c1 (centres undefined)	NR0B1 inh 4.5
CCOCC(=O)Nc1c(C(=O)Nc2ccccc2OC)oc2ccccc12	AHR activator 73
CC(=O)c1cccc(N(CC(=O)NC2CCCC2)C(=O)c2csnn2)c1	none
CCOc1ccccc1NC(=O)NNC(=O)c1ccc2ccccc2c1	AHR activator 49
Cc1ccccc1/C=N/Nc1nc2ccccc2[nH]1	AHR activator 65, HSF-1 act 229
Cc1ccccc1OCCNc1cc(N2CCNCC2)ccc1[N+](=O)[O-]	none (no result: FXN GAA850 act, NR0B1 inh)
Cn1c(C=O)c(C#Cc2ccccc2)c2ccccc21	AHR activator 73 (no result: HSF-1 act, HSF1 inhib)
Cc1cccc(CSCCNC(=O)COc2ccc(Cl)cc2)c1	HSF1 inhib -56
CCC(C)(C)NC(=O)CN(C(=O)c1snc(C(N)=O)c1N)c1ccc2c(c1)OCCO2	none
COc1ccccc1C1=NN(C(=S)Nc2ccccc2)C(c2ccco2)C1 (centres undefined)	HSF-1 act 52
Cc1ccc2nc(-c3ccc(SCC(=O)Nc4nc(C)cs4)nc3)[nH]c2c1	AHR activator 67, HSF-1 act inconclusive
COc1ccc(NC(=O)CSc2nc3c([nH]c4ccccc43)c(=O)n2C)cc1	none
Cc1c(N=Nc2ccc(O)cc2)c(=O)n(-c2ccccc2)n1C	AHR activator 56
COc1ccc(N2CCN(C(=O)[C@H](Cc3c[nH]c4ccccc34)NC(C)=O)CC2)cc1	HSF-1 act 62
Cc1sc(NC(=O)c2ccco2)c(CN2CCN(c3ccccn3)CC2)c1C	none
O=C(OCc1nc2ccccc2s1)c1ccc([N+](=O)[O-])o1	none
COc1ccc(NC(=O)C2CC(=O)N(CCc3ccc(F)cc3)C2)c(OC)c1 (centres undefined)	none
NNC(=O)CNS(=O)(=O)c1ccc([N+](=O)[O-])cc1	none
COc1cc(NC(=O)c2cc3ccccc3o2)c(OC)cc1Cl	AHR activator 62
S=C(NCc1cccs1)Nc1cccc2ccccc12	HSF-1 act 56
Cc1ccsc1/C=N/NC(=O)Nc1ccccc1	HSF-1 act 58, NR0B1 inh 5.2
S=c1[nH]c(-c2ccccc2)cn1/N=C/c1ccccc1Br	AHR activator 62.4, HSF-1 act 64.4
COCCNC(=O)C1(C)CCCN(Cc2cc(-c3ccccc3)on2)C1 (centres undefined)	none (no result: AHR activator, HSF-1 act, NR0B1 inh, HSF1 inhib)
Cc1cccc(N2N=C(C(=O)Nc3ccc(Cl)c(S(=O)(=O)N4CCOCC4)c3)CCC2=O)c1	none (no result: HSF-1 act, HSF1 inhib)
CCn1c2ccccc2c2cc(NC(=O)COc3ccc(OC)cc3)ccc21	none
Cc1sc(NC(=S)NC(=O)C2CCCCC2)c(C(N)=O)c1C	AHR activator 56
CC(=O)c1ccc(OCCCC(=O)OCC(=O)N2CCN(S(=O)(=O)c3ccc(C)cc3C)CC2)cc1	none (no result: AHR activator, HSF-1 act, HSF1 inhib)
